According to PubChem BioAssay AID1209 (Sanford-Burnham Center for Chemical Genomics, 2008):
About 810 (0.43%) of roughly 190,000 compounds were called active. For the sample, actives were picked, then their nearest neighbours and some compounds at random. Values without a mark were called inactive. Cut-off read from the data, not from the text of the source: active = inhibition above about 50%; inactive = the rest.

target: Mannose-6-phosphate isomerase (Homo sapiens) (UniProt P34949); test: inhibitors of human PMI, primary screen, biochemical, fluorescence intensity, coupled assay (AID 1209); conditions: purified PMI enzyme, at 20 µM, active compounds read high;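 note: plate controls were DMSO vehicle for no effect and wells lacking substrate for full effect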
Sequence (P34949 whole entry, looked up): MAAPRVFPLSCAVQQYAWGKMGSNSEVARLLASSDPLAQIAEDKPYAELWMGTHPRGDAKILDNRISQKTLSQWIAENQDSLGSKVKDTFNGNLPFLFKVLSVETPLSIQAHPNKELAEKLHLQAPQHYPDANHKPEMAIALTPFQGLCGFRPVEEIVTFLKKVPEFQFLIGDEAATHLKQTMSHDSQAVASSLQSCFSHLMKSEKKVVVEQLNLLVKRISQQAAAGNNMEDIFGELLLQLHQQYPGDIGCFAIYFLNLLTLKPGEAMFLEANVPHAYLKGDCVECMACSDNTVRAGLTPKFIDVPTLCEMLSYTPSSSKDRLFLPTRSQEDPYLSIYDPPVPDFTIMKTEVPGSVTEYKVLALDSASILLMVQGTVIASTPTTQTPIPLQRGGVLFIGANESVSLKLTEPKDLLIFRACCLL

| Compound | inhibition |
| --- | --- |
| CCOC(=O)c1sc(/N=C/c2ccc(O)cc2O)cc1C | 28.9% |
| O=C(/C=C/c1ccc(Cl)cc1)NC(=S)Nc1ccc(CN2CCOCC2)cc1 | 20.8% |
| Cc1cc(C)n(-c2ccc(C(=O)Nc3cccc(S(=O)(=O)N(C)C)c3)cc2)n1 | 5.5% |
| Cc1ccc2nc(C)c(C(=O)N/N=C/c3ccc(C(=O)O)cc3)cc2c1 | 13.8% |
| CC(C)C(=O)Nc1ccccc1C(=O)OCC(=O)c1ccc2c(c1)OCCO2 | 12.7% |
| O=c1c(O)c(-c2ccc(O)cc2O)oc2cc(O)cc(O)c12 | -15.2% |
| Cc1c(C(=O)N2CCN(c3ccccc3F)CC2)sc2ncn(CC(=O)N3CCOCC3)c(=O)c12 | -1.6% |
| N#CCSCC(=O)Nc1ccccc1 | 7.9% |
| OC1(c2ccccc2)CCN(Cc2ccccc2)CC1 | 57.2% (active) |
| C/C(=N\NC(=O)c1nn(C)c(C)c1Br)c1cccc(NC(=O)c2ccc(F)cc2)c1 | 50.8% (active) |
| COCc1cc(CN2CCN(C)CC2)c(O)c2ncccc12 | 36.7% |
| c1ccc2[nH]c(N3CCOCC3)nc2c1 | -5% |
| CCN(CC)S(=O)(=O)c1ccc(NC(=O)COC(=O)CNS(=O)(=O)/C=C/c2ccccc2)cc1 | 5.2% |
| Cc1noc(C)c1CSc1nc2cc(S(=O)(=O)N3CCOCC3)ccc2o1 | 53.1% (active) |
| O=C(CN1c2cccc3cccc(c23)S1(=O)=O)N1CCOCC1 | 1% |
| Cc1ccc(NC(=O)/C(=C/c2cccc([N+](=O)[O-])c2)NC(=O)C2CCCCC2)cc1 | 14% |
| Cc1cc(C)n(-c2nc3ccccc3n3cnnc23)n1 | -2.9% |
| O=C(CCc1ccccc1)Nc1cc(C(=O)O)cc(C(=O)O)c1 | -2% |
| CCSc1nnc(NC(=O)c2ccc(S(=O)(=O)N(C)C)cc2)s1 | -9.1% |
| O=C(NN1C(=O)C2C3C=CC(C3)C2C1=O)c1ccncc1 (centres undefined) | -0.6% |
| Cc1ccc(-c2nnc3sc(C4COc5ccccc5O4)nn23)cc1 (centres undefined) | 3.9% |
| CCOc1ccc(C(=O)Nc2ccc(N3CCCC3)cc2)cc1 | -29% |
| CCCN1CNC(=S)N(c2ccccc2OCC)C1 | -9.9% |
| CCCn1c(NCc2ccco2)nc2c1c(=O)n(C)c(=O)n2C | -8.2% |
| CCN(CCC(=O)Nc1cc(OC)cc(OC)c1)Cc1ccccc1 | 6.5% |
| O=C(COc1cccnc1[N+](=O)[O-])N1CCN(S(=O)(=O)c2ccccc2)CC1 | 12.8% |
| CC(=O)Nc1ccc(NC(=O)COc2c(C)cc(Br)cc2C)cc1 | 13.2% |
| COc1cc(O)c(NC(C)=O)c2nonc12 | 64.6% (active) |
| CCOc1ccc(NC(=S)Nc2cccc3cnccc23)cc1 | 64.9% (active) |
